Test [1] addresses 5'-AMP-activated protein kinase catalytic subunit alpha-2 (Homo sapiens) (UniProt P54646). The conditions noted are these: at 1 µM.
Test [2] addresses T1, NUAK family SNF1-like kinase 1 (Homo sapiens) (UniProt O60285).
T1 sequence (whole entry): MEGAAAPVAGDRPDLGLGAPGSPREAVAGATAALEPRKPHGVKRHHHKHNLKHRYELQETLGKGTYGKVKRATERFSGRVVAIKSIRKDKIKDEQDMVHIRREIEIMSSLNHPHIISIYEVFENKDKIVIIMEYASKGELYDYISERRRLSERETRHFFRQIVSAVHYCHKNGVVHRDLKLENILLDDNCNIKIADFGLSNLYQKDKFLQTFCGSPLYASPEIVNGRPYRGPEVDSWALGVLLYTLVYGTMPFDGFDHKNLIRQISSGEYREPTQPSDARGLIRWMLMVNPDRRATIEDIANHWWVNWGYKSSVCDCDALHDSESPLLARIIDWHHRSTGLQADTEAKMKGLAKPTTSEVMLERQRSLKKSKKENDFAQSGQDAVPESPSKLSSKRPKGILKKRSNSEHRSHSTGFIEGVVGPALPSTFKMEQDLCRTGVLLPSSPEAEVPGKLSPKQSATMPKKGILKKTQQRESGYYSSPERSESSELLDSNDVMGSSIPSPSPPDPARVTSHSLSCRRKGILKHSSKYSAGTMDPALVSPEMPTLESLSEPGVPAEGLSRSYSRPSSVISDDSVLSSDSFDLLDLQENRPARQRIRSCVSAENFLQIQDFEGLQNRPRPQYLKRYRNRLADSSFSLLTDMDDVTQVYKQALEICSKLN
The note with it: at 0.1 µM.

Test [3] addresses T1, NUAK family SNF1-like kinase 1 (Homo sapiens). The conditions noted are these: at 1 µM.
Test [4] addresses T2, Serine/threonine-protein kinase BRSK1 (Homo sapiens) (UniProt Q8TDC3).
T2 sequence (whole entry): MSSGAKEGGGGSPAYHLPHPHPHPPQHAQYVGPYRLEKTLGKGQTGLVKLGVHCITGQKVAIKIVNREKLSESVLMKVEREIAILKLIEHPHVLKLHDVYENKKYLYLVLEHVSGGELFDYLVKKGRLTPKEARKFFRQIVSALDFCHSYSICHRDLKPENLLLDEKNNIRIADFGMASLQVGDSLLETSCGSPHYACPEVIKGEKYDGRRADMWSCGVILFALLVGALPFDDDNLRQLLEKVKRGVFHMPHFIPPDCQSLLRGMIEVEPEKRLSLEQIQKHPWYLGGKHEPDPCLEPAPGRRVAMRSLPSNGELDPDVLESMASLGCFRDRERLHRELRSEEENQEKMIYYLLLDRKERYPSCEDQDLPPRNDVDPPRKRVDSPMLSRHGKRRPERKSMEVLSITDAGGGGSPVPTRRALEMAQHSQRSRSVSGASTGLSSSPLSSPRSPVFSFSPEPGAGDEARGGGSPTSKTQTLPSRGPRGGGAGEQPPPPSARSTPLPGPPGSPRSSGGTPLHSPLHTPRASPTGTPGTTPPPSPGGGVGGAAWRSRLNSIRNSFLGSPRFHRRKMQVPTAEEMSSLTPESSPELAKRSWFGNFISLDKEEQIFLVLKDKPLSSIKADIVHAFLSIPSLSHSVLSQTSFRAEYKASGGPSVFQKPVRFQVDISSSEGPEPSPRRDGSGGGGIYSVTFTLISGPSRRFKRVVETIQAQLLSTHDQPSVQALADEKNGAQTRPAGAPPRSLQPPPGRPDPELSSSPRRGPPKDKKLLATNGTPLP
The conditions noted are these: at 0.1 µM.

Test [5] deals with T2, Serine/threonine-protein kinase BRSK1 (Homo sapiens). The note with it: at 1 µM.
Test [6] addresses T3, Serine/threonine-protein kinase BRSK2 (Homo sapiens) (UniProt Q8IWQ3).
T3 sequence (whole entry): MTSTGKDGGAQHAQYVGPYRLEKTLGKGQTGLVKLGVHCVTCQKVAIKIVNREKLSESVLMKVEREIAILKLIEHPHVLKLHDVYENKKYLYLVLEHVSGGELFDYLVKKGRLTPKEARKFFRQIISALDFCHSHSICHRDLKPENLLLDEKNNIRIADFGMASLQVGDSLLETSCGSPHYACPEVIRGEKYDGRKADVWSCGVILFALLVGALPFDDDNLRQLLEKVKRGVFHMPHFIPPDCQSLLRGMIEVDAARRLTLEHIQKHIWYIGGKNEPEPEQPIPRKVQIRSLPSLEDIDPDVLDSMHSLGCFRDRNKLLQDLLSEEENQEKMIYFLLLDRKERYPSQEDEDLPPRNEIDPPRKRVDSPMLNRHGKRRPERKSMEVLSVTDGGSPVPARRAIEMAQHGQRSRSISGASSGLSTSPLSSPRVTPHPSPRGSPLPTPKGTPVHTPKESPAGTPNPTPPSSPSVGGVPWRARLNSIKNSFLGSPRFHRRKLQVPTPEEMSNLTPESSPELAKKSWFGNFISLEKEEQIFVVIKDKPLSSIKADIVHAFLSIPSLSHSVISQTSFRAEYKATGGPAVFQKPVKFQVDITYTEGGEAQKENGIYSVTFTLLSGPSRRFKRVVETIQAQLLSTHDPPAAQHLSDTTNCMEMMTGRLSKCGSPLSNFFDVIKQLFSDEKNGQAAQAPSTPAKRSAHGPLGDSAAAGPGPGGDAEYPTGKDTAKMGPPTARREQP
The conditions noted are these: at 0.1 µM.

For test [7], the target named is T3, Serine/threonine-protein kinase BRSK2 (Homo sapiens). The note with it: at 1 µM.
The target in test [8] is Calcium/calmodulin-dependent protein kinase type 1D (Homo sapiens) (UniProt Q8IU85). The conditions noted are these: at 0.1 µM.
For test [9] the target is unchanged. The note with it: at 1 µM.
For test [10], the target named is Calcium/calmodulin-dependent protein kinase type II subunit alpha (Homo sapiens) (UniProt Q9UQM7). The note with it: at 0.1 µM.
Test [11] has the same target. The note with it: at 1 µM.
The target in test [12] is Calcium/calmodulin-dependent protein kinase type II subunit delta (Homo sapiens) (UniProt Q13557). The note with it: at 0.1 µM.
The target is the same in test [13]. The conditions noted are these: at 1 µM.
In test [14] the target is T4, Calcium/calmodulin-dependent protein kinase type IV (Homo sapiens) (UniProt Q16566).
T4 sequence (whole entry): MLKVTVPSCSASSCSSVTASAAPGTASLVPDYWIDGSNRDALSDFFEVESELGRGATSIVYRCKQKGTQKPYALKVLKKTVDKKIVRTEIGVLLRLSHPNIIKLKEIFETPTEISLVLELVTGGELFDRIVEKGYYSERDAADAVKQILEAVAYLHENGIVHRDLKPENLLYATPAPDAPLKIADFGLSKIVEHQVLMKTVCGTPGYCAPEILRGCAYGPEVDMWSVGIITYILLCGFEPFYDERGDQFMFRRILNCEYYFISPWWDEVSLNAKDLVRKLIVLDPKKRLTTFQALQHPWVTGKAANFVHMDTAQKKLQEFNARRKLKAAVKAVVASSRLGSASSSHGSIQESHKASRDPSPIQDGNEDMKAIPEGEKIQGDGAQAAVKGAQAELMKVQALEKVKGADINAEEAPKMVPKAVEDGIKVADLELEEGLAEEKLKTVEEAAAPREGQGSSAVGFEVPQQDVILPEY
The conditions noted are these: at 0.1 µM.

The target in test [15] is T4, Calcium/calmodulin-dependent protein kinase type IV (Homo sapiens). The note with it: at 1 µM.
Test [16] has as its target T5, Serine/threonine-protein kinase Chk1 (Homo sapiens) (UniProt O14757).
T5 sequence (whole entry): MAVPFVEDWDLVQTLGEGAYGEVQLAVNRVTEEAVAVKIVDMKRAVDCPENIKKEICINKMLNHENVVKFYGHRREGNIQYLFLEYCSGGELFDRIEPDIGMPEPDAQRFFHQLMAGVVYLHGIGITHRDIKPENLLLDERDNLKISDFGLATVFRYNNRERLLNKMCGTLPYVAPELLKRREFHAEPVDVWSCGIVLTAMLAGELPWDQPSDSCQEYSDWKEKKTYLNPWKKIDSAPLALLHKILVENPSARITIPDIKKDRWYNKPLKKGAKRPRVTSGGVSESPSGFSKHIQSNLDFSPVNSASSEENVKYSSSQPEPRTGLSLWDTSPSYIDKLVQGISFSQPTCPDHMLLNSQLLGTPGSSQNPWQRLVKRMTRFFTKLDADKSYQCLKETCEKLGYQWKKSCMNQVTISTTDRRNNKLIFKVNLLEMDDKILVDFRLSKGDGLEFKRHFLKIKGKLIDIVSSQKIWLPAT
The conditions noted are these: at 0.1 µM.

The target in test [17] is T5, Serine/threonine-protein kinase Chk1 (Homo sapiens). The conditions noted are these: at 1 µM.
Test [18] deals with Serine/threonine-protein kinase Chk2 (Homo sapiens) (UniProt O96017). The note with it: at 0.1 µM.
The target is the same in test [19]. The conditions noted are these: at 1 µM.
The target in test [20] is Death-associated protein kinase 1 (Homo sapiens) (UniProt P53355). The conditions noted are these: at 0.1 µM.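 Also: reported figure is the mean inhibition of DAPK1.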

Each structure is given as a SMILES string.

Calcium/calmodulin-dependent protein kinase type II subunit delta (Homo sapiens), sequence (Q13557 whole entry): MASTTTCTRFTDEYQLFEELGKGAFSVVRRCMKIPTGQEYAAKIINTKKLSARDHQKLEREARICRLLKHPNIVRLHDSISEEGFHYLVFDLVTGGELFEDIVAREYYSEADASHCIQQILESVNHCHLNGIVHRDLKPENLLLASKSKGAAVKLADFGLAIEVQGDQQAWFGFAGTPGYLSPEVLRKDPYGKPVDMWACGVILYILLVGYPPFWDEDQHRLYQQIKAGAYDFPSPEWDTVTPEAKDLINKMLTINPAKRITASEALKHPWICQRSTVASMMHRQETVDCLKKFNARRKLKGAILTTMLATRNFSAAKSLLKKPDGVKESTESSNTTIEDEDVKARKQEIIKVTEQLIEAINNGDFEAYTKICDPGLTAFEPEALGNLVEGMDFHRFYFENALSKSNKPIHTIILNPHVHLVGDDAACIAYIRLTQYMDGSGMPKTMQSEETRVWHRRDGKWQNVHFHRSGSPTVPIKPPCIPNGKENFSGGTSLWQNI
Death-associated protein kinase 1 (Homo sapiens), sequence (P53355 whole entry, looked up): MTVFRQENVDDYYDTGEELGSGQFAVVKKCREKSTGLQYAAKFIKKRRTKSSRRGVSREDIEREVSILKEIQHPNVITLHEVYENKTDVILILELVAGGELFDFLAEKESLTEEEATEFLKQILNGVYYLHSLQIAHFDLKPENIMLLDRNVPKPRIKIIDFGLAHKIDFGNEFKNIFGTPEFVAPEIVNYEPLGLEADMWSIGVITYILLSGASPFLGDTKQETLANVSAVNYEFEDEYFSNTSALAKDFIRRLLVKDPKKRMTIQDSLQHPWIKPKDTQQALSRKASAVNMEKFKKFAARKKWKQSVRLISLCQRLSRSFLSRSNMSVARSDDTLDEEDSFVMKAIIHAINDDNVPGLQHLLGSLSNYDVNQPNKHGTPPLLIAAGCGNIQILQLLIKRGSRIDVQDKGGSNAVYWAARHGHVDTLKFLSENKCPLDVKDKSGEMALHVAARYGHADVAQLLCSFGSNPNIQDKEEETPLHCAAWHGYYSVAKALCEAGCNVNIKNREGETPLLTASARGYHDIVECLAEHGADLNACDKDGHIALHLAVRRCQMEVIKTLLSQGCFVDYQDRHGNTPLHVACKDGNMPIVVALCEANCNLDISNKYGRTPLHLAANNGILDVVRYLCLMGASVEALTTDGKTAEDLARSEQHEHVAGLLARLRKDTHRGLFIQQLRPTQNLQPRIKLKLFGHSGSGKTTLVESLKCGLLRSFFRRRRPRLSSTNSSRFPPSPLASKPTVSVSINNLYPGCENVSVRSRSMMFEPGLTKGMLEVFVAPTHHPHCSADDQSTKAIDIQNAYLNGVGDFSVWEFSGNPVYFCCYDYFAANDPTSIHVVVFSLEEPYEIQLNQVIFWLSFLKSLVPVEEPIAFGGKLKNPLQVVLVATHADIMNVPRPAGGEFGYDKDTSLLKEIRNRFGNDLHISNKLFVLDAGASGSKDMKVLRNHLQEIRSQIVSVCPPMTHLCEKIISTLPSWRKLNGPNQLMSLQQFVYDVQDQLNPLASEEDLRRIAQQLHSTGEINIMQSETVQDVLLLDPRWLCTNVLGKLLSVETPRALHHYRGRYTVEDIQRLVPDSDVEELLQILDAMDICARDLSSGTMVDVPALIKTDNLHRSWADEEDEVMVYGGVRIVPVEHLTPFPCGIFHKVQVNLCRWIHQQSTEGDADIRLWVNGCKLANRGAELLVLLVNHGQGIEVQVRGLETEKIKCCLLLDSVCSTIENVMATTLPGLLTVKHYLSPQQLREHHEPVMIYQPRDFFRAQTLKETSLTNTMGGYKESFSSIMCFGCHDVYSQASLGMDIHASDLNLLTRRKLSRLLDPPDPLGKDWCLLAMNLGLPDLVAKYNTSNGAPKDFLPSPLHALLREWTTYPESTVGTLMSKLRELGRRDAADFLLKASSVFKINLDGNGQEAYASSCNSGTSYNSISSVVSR
Calcium/calmodulin-dependent protein kinase type 1D (Homo sapiens), sequence (Q8IU85 whole entry, looked up): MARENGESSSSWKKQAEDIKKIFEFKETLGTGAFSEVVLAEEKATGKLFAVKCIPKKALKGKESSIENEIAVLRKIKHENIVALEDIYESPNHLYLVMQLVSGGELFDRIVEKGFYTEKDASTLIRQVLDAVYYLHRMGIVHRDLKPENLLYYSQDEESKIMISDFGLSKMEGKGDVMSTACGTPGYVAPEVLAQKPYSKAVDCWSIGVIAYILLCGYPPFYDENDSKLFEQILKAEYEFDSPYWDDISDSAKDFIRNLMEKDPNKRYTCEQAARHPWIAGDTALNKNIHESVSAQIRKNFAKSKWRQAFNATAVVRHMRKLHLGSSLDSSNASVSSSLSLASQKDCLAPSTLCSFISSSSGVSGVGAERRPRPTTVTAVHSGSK
5'-AMP-activated protein kinase catalytic subunit alpha-2 (Homo sapiens), sequence (P54646 whole entry, looked up): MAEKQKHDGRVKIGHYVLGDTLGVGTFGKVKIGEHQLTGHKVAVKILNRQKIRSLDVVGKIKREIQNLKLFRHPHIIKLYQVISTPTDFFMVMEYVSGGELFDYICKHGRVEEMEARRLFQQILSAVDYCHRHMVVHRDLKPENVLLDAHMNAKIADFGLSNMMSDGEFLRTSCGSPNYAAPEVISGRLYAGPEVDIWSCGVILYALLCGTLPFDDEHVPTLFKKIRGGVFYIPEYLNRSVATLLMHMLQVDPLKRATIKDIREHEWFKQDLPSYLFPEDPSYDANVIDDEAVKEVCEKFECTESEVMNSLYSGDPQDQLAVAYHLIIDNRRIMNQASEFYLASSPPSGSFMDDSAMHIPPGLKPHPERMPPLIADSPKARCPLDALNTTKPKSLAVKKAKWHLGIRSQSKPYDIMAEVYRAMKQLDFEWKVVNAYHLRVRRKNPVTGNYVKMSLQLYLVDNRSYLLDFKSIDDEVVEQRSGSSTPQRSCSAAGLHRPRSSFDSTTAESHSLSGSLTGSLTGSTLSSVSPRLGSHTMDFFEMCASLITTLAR
Calcium/calmodulin-dependent protein kinase type II subunit alpha (Homo sapiens), sequence (Q9UQM7 whole entry): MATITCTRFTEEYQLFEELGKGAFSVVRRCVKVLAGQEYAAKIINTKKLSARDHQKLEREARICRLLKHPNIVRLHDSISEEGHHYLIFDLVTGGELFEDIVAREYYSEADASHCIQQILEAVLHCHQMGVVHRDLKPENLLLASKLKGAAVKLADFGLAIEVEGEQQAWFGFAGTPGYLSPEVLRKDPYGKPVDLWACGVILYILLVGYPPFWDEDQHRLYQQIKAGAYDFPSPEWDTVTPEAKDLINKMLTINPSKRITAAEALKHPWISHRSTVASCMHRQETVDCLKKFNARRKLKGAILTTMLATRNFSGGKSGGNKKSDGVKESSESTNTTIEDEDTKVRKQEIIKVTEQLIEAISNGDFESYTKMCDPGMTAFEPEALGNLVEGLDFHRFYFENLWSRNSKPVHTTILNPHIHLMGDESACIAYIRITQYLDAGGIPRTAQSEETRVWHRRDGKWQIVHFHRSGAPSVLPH
Serine/threonine-protein kinase Chk2 (Homo sapiens), sequence (O96017 whole entry): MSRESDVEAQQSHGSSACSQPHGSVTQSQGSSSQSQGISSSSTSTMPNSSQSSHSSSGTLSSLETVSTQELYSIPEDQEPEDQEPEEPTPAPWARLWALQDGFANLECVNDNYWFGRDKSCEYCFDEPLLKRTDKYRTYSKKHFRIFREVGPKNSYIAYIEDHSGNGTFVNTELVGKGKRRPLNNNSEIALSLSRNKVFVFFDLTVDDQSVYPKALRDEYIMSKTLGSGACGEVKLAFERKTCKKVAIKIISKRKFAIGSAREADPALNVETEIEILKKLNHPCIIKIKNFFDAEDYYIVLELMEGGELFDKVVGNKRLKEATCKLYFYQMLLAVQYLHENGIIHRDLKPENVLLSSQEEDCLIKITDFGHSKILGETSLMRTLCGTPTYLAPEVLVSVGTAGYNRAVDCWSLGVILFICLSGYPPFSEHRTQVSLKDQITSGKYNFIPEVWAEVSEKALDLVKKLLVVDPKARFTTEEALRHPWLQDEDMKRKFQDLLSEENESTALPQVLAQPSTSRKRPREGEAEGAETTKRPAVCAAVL

Consider `O=C(Nc1n[nH]c2cc(-c3ccccc3)ccc12)C1CC1`, for which the inhibition came out at 7.53% in test [1]; 4.99% in test [2]; 2.6% in test [3]; 4.46% in [4]; 21% in [5]; 3.64% in test [6]. The inhibition in [7] is 19.7%; in test [8], 0.34%; in [9], -0.38%; in test [10], 3.14%; in [11] it was 2.25%; in [12], 3.79%. For the same compound, the inhibition in [13] was 3.53%; in test [14], -1.93%; in [15], -1.21%; in [16], 2.36%; in test [17], 5.48%; in test [18], 2.81%. The inhibition was determined as 3.79% in test [19] and 5.91% in test [20].

Regarding `COc1ccc2cc(-c3c(-c4ccncc4)nc(-c4ccc(S(C)(=O)=O)cc4C)n3C)ccc2c1`, the inhibition in test [1] was 3.5%; in test [2], -2.12%; in test [3] it was 4.31%; in test [4], 1.72%; in [5] it was 1.23%; in test [6] it was 1.12%. For the same compound, the inhibition was 3.04% in [7]; 1.08% in test [8]; 1.85% in [9]; 2.82% in [10]; 3.89% in test [11]; 3.49% in test [12]. For the same compound, the inhibition was 3.21% in test [13]; 0.37% in test [14]; 0.96% in test [15]; -2.73% in [16]; -3.07% in [17]; -2.23% in test [18]. For the same compound, the inhibition was -0.36% in test [19] and -2.52% in test [20].

For the compound `COc1ccc2ncn(-c3cc(O[C@H](C)c4ccccc4Cl)c(C(N)=O)s3)c2c1`, the inhibition in [1] was found to be 1.17%; in [2], 0.64%; in [3] it was 15.7%; in [4] it was 2.58%; in test [5], 17.8%; in test [6], 6.22%. In addition, the inhibition in test [7] is 28.1%; in test [8] it was -1.85%; in [9], -1.6%; in test [10], 1.3%; in test [11], -1.4%; in test [12], 2.08%. In addition, the inhibition in test [13] is 4.15%; in test [14], -2.83%; in test [15], -2.54%; in [16], 0.23%; in test [17], 0.19%; in [18], 2.58%. The inhibition in test [19] amounted to 1.99%; in test [20], 3.77%.

Consider `NC(=O)c1cc(-c2ccncc2)cc(-c2ccccc2)c1N`, for which the inhibition came to 4.03% in test [1]; 0.7% in test [2]; 1.68% in [3]; 2.46% in test [4]; 4.23% in [5]; 1.64% in [6]. The inhibition in [7] came out at 2.72%; in test [8], 0.15%; in test [9], 1.27%; in test [10], 2.51%; in test [11], 3.97%; in test [12], 4.41%. For the same compound, the inhibition is 4.63% in [13]; 0.2% in [14]; -0.82% in test [15]; -1.87% in test [16]; -2.65% in test [17]; -1.34% in test [18]. Further, the inhibition in test [19] is -0.01%; in test [20], -2.69%.

Turning to `N#Cc1ccc(Oc2nccc(-c3c(-c4ccc(F)cc4)ncn3C3CCNCC3)n2)cc1`, the inhibition was 3.23% in [1]; -1.37% in test [2]; 0.67% in test [3]; -2.05% in test [4]; 0.23% in [5]; 0.71% in test [6]. The inhibition in test [7] came out at 2.75%; in test [8], 0.44%; in test [9] it was 0.96%; in test [10], 2.95%; in test [11] it was 0.01%; in test [12], 3.46%. Besides, the inhibition was 5.08% in [13]; -1.84% in [14]; 6.38% in test [15]; 1.81% in test [16]; -0.27% in test [17]; 4.28% in test [18]. Besides, the values for the inhibition in test [19] and in [20] were 4.2% and 2.55%, respectively.

As to `Fc1ccc(-c2ncn(C3CCNCC3)c2-c2ccnc(Oc3ccc(Oc4ccccc4)cc3)n2)cc1`, the inhibition in [1] is 3.68%; in test [2], 0.78%; in test [3] it was 0.71%; in test [4] it was 3.46%; in [5], -0.07%; in [6] it was 1.27%. Moreover, the inhibition in test [7] is 1.66%; in test [8] it was -0.26%; in test [9], 3.87%; in test [10] it was 2.01%; in test [11], 9.16%; in test [12], 3.93%. Besides, the inhibition is 10.3% in test [13]; -1.5% in [14]; 4.41% in test [15]; 10.6% in test [16]; 16.4% in test [17]; 8.69% in test [18]. In addition, the inhibition in [19] is 13.4%; in test [20], 12.4%.

Usually inhibition stands for the relative decrease from the control value, in per cent.
